From PubChem BioAssay (NCI)
Compounds without any hit were thinned out: in the full panel of roughly 83,000, 20% have a hit.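 Treatment: one concentration, 48 hours, 96-well format. Scoring: percent growth, with anything below 10 considered active.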 The source made the active and inactive calls.

Columns and labels:
Assay in all cases: NCI-60 one-dose screen, 48 h (100 = growth as untreated, 0 = no growth, -100 = all killed)
Settings in all cases: 10 µM unless noted
[1] = tested on: HCT-15 colon
[2] = tested on: HT29 colon
[3] = tested on: SNB-75 CNS
[4] = tested on: SNB-19 CNS
[5] = tested on: U251 CNS
[6] = tested on: PC-3 prostate
[7] = tested on: SK-MEL-5 melanoma
[8] = tested on: UACC-62 melanoma
[9] = tested on: LOX IMVI melanoma
[10] = tested on: SK-MEL-28 melanoma
[11] = tested on: SK-MEL-2 melanoma
[12] = tested on: EKVX NSCLC
[13] = tested on: SN12C renal
[14] = tested on: UO-31 renal
[15] = tested on: TK-10 renal
[16] = tested on: ACHN renal
[17] = tested on: CAKI-1 renal
[18] = tested on: CCRF-CEM leukemia
[19] = tested on: MOLT-4 leukemia

Measured: growth

C=C(C)[C@@H]1CC[C@]2(C(=O)N3CCN(C)CC3)CC[C@]3(C)[C@H](CC[C@@H]4[C@@]5(C)C/C(=C/c6ccncc6)C(=O)C(C)(C)[C@@H]5CC[C@]43C)[C@@H]12
inactive: [1] 35.8% | [2] 15.8% | [3] 87.9% | [4] 64.2% | [5] 47% | [6] 23.7% | [7] 59.8% | [8] 71% | [9] 55.9% | [10] 76.9% | [11] 64.6% | [12] 77.3% | [13] 47.1% | [14] 48% | [15] 89.4% | [16] 60.9% | [17] 71.1% | [18] 24.7%
active: [19] 3.16%

O=S(=O)(NCCNc1nccc(-c2c(-c3cccc(O)c3)nc3occn23)n1)c1ccccc1
inactive: [1] 103% | [2] 38.1% | [3] 87.8% | [4] 94.8% | [5] 95.4% | [6] 85.3% | [7] 33.7% | [9] 53.7% | [10] 34.1% | [11] 61.3% | [12] 109% | [13] 72.7% | [14] 101% | [15] 130% | [16] 82.1% | [17] 78.3% | [18] 80.9% | [19] 94.2%
active: [8] 8.22%

c1ccc2c(-c3nccs3)c[nH]c2c1
inactive: [1] 94.3% | [2] 98.9% | [3] 90.7% | [4] 98.1% | [5] 103% | [6] 81.5% | [7] 95.3% | [8] 93.5% | [9] 99.7% | [10] 100% | [11] 112% | [12] 88.6% | [13] 98.3% | [14] 85.1% | [15] 84.4% | [16] 97.6% | [17] 95.6% | [18] 111% | [19] 91.8%

COC(=O)C1=C(C(=O)ON)C2C=CC1(C(Cc1ccccc1)Nc1ccccc1)O2 (configuration not stated)
inactive: [2] 37.9% | [3] 106% | [4] 106% | [5] 94.6% | [6] 100% | [7] 104% | [8] 89.9% | [9] 75.8% | [10] 65.4% | [11] 86.7% | [12] 91.9% | [13] 87.4% | [14] 16.9% | [17] 57.3% | [19] 12.9%
active: [1] -53.8% | [15] -63.7% | [16] -99.7% | [18] -7.87%

COC(=O)/C=C1\S/C(=N\NC(=O)c2cc3ccc2/C=C\c2ccc(cc2)/C=C\3)N(Cc2ccccc2)C1=O
active: [9] 6.21% | [18] 3.83% | [19] 1.09%
inactive: [1] 27.8% | [2] 12.4% | [3] 51.2% | [4] 56.9% | [5] 55% | [6] 17.8% | [7] 82.3% | [8] 51.9% | [10] 101% | [11] 85.6% | [12] 77.7% | [13] 61.2% | [14] 45% | [15] 95.5% | [16] 46.1% | [17] 65.8%

O=C(/C=C(/C=C/c1csc2ccccc12)OB(F)F)/C=C/c1csc2ccccc12
inactive: [1] 11.4% | [2] 15.7% | [3] 16.5% | [4] 48.2% | [5] 17.1% | [6] 20.3% | [7] 31.5% | [11] 73.1% | [12] 23.7% | [15] 23.7% | [17] 10.1%
active: [8] 6.2% | [9] -3.05% | [10] 4.8% | [13] -9.88% | [14] -5.1% | [16] 7.13% | [18] -20.5% | [19] -18.6%

O=C(C1CCC1)N1N=C(c2ccc(-n3ccc(C(F)(F)F)n3)cc2)CC1c1ccc[nH]1 (configuration not stated)
inactive: [1] 85.6% | [2] 89.8% | [3] 101% | [4] 95.9% | [5] 82.2% | [6] 76.5% | [7] 100% | [8] 90.5% | [9] 92.8% | [10] 104% | [11] 101% | [12] 90.4% | [13] 98.3% | [14] 94.4% | [15] 89.1% | [16] 102% | [17] 91.5% | [18] 89.9% | [19] 74.8%

Nc1n[nH]c2cccc(C#Cc3cccc(C(=O)Nc4cc(CN5CCOCC5)cc(C(F)(F)F)c4)c3)c12
inactive: [1] 31.8% | [2] 18% | [3] 44.1% | [4] 66.7% | [5] 51% | [6] 36.9% | [7] 29% | [8] 11.7% | [10] 14.6% | [12] 60.6% | [13] 39.1% | [14] 17.6% | [15] 67.7% | [16] 27% | [17] 48.8% | [18] 19.4% | [19] 23.8%
active: [9] 7.72% | [11] 4.06%
